Only some compounds are listed: those with a hit (about 32% of all), similar ones and a draw of the others.
CYP2C19 inhib – inhibitors of human CYP2C19. AID 778. P33261. CYP2C19 Supersomes, luciferin-H EGE luminescence, 30 min. 21% of 96,000 active. inhibition, % at 5 µM;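 active means CYP2C19 inhibition above a set limit at 5 µM in the primary screen, cut at about 50% in these data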;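 further: plate controls were negative control wells for no effect and 2.5 mM tranylcypromine positive control for full effect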
CYP2C9 inhib – human CYP2C9 inhibition | P11712 | CYP2C9 Supersomes, luciferin-H conversion, luminescence | inhibition, % at 5 µM | 20% of 96,000 active | AID 777;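 active means blocking of liver enzyme CYP2C9 beyond about 50% at 5 µM, limit read from the data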
Target sequence (P11712 whole entry, looked up): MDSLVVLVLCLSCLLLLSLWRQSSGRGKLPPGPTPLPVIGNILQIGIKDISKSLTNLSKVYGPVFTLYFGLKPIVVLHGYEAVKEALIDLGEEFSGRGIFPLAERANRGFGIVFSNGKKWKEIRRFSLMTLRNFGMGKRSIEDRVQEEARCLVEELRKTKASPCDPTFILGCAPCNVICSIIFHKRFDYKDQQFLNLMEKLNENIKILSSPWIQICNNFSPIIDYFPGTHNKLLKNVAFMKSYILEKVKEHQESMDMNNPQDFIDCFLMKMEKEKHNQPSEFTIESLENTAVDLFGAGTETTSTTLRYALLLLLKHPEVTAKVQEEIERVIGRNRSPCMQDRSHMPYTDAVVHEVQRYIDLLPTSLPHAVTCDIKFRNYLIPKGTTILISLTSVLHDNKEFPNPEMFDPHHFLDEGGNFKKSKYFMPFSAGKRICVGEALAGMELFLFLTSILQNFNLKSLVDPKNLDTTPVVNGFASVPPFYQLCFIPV
CYP2C19 act – activators of human cytochrome P450 2C19; P33261; recombinant CYP2C19, luciferin-H EGE luminescence; active compounds read high; 0 = fully inhibited enzyme, 1 = untreated enzyme; activation factor at 5 µM; 96,000 tested, under 10 active; AID 1025;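 active means activation factor of at least 2 at 5 µM in the primary screen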;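 further: 0 = wells with 2.5 mM tranylcypromine and 1 = vehicle-only wells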
CYP2C9 activ – activators of human CYP2C9. P11712. recombinant CYP2C9, luciferin-H conversion, luminescence; active compounds read high; factor 1 = untreated enzyme, 0 = blocked. activation factor at 5 µM. 1.4% of 96,000 active. AID 1024;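 active means activation factor of 2 or more for CYP2C9 at a 5 µM dose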;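 further: 0 = sulfaphenazole-blocked wells and 1 = vehicle-only wells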
PostGolgi yeast – growth inhibition of a yeast mutant, post-Golgi transport screen. post-Golgi transport phenotypic cell assay. inhibition, % at 10 µM. 0.9% of 98,000 active. AID 739;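 further: yeast cells grown in 1536-well plates; yeast grown about 18 h at 30C before absorbance read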
PostGolgi ctrl – growth of the yeast control strain, post-Golgi counter-screen; efflux-deficient yeast background strain, growth absorbance A615, 16 h; inhibition, % at 10 µM; 5% of 98,000 active
* = called active by the depositor; . = no result given. Unless noted, no stated cut-off is given here; in the data, active means inhibition above about 30%; inactive means the rest.

SMILES	CYP2C19 inhib	CYP2C9 inhib	CYP2C19 act	CYP2C9 activ	PostGolgi yeast	PostGolgi ctrl
COC(=O)c1cccc(Oc2nc3c(c(=O)n(C)c(=O)n3C)n2C(C)C)c1	34	75*	0.7	0.3	-11	5
Cc1cc(NC(=O)COC(=O)CCC(=O)c2ccc(F)cc2)no1	8	16	0.9	0.8	-1	5
Cc1onc(-c2ccccc2Cl)c1C(=O)NCc1ccco1	51*	31	0.5	0.7	-6	25
Cc1cc(C=O)c(C)n1-c1ccc(N2CCCC2)c([N+](=O)[O-])c1	70*	44	0.3	0.6	1	18
CCOC(=O)CC1C(=O)NCCN1S(=O)(=O)c1cc(Cl)c(Cl)cc1Cl (configuration not stated)	62*	-21	0.4	1.2	3	6
COC(=O)c1c(NC(=O)Cc2ccccc2)sc(C)c1C	32	24	0.7	0.8	-3	2
COC(=O)c1ccccc1-c1ccc(/C=C2\C(=O)N(c3ccccc3)N=C2c2ccccc2)o1	94*	83*	0.1	0.2	-6	9
COc1ccc(C(=O)NCCn2ccc3ccccc32)cc1OC	38	-12	0.6	1.1	-2	0
CS(=O)(=O)N(CC(=O)NCCC1=CCCCC1)c1ccc2c(c1)OCO2	62*	57*	0.4	0.4	-5	3
O=c1cc(C(F)(F)F)nc(-c2ccccc2)[nH]1	0	30	1	0.7	10	18
CS(=O)(=O)N(Cc1ccccc1)c1ccc(C(=O)NC2CCCCC2O)cc1 (configuration not stated)	52*	12	0.5	0.9	-3	-1
Cc1cc(C(=O)NCCCN2CC(C)CC(C)C2)n(-c2ccccc2)n1 (configuration not stated)	-7	-3	1.1	1	-10	6
O=C1C=C(Nc2ccc(Cl)cc2)CC(c2ccc(Cl)cc2)C1 (configuration not stated)	.	.	.	.	8	52*
CCOc1ccccc1C1CC(c2ccc(F)cc2)Nc2nc(N)nn21 (configuration not stated)	65*	24	0.3	0.8	-1	-2
O=C(CN(C(=O)CCC(=O)Nc1nccs1)c1ccc(F)cc1)NCc1ccco1	65*	32	0.3	0.7	0	32*
CCCn1cc(NC(=O)c2cc3n(n2)C(C(F)(F)F)CC(c2ccccc2)N3)cn1 (configuration not stated)	-3	-6	1	1.1	-3	20
CN1C(=O)c2cccc(NC(=O)Cc3ccccc3)c2C1=O	44	58*	0.6	0.4	-1	5
Brc1ccc(-c2cnnc(N3CCCC3)n2)cc1	49	41	0.5	0.6	-1	13
CCOc1ccc(NC(=O)CCn2c(=O)[nH]c3ccsc3c2=O)cc1	16	57*	0.8	0.4	0	3
O=c1c(-c2ccc(Br)cc2)coc2c(CN3CCOCC3)c(O)ccc12	19	58*	0.8	0.4	2	9
O=C(c1ccc(CSCc2ccccc2F)o1)N1CCN(c2ccc(N3CCOCC3)nn2)CC1	60*	50*	0.4	0.5	0	6
Cn1cc(C(=O)c2ccccc2)cc1-c1nc2ccccc2n1C	83*	73*	0.2	0.3	-4	15
COc1ccc(-c2nnc(SCC#CCO)o2)cc1OC	16	6	0.8	0.9	3	8
CN(C)/C=C/C(=O)c1nnn(C2CCCCC2)c1NC1CCCCC1	11	34	0.9	0.7	-6	31*
Cc1cc(C)c(O)c(-c2cc(C(=O)Nc3ccc(S(=O)(=O)N4CCOCC4)cc3)[nH]n2)c1	-3	31	1	0.7	0	4
SMILES	CYP2C19 inhib	CYP2C9 inhib	CYP2C19 act	CYP2C9 activ	PostGolgi yeast	PostGolgi ctrl
CC1(C)N=C(N)N=C(N)N1c1ccc(C(=O)O)cc1	9	7	0.9	0.9	-12	-14
Cc1ccc(C(=O)CCNc2ccc(F)c(Cl)c2)o1	66*	12	0.3	0.9	-2	-4
C=CC1C(N2CCOCC2)C(C)(C)S1(=O)=O (configuration not stated)	-2	-20	1	1.2	6	8
Cn1c(N)c(C(=O)COC(=O)C2(c3ccc(Cl)cc3)CCCC2)c(=O)n(C)c1=O	58*	-13	0.4	1.1	-1	6
CCOc1cc(S(=O)(=O)NCCc2cccc(C)c2)c(OCC)cc1-n1cnnn1	36	80*	0.6	0.2	4	10
C=CCNC(=O)c1onc(CSc2cccc(Cl)c2)c1C(=O)O	12	68*	0.9	0.3	-2	10
COc1ccc(NC(=O)c2cc([N+](=O)[O-])nn2Cc2ccccc2)c(C)c1	26	21	0.7	0.8	1	8
Cc1cccc(CSc2nnnn2-c2ccccc2)c1	39	23	0.6	0.8	3	10
CCOC(=O)Cc1c[nH]c2ccccc12	15	9	0.9	0.9	0	4
CCCOc1nnnn1-c1ccccc1	38	2	0.6	1	-4	-4
Cc1ccc(-c2[nH]nc3c2C(c2ccc(OC(=O)N4CCOCC4)cc2)C(C#N)=C(N)O3)cc1 (configuration not stated)	40	36	0.6	0.6	-5	0
CCOC(=O)c1c(C)[nH]c(C(=O)CN2C(=O)NC(C)(c3ccc4ccccc4c3)C2=O)c1C (configuration not stated)	34	62*	0.7	0.4	-5	24
Cc1ccc(CNC(N)=S)cc1	6	-6	0.9	1.1	-4	-5
COc1ccc2nc(NC(=O)C3CCN(S(=O)(=O)c4cccs4)CC3)sc2c1	84*	67*	0.2	0.3	2	37*
Cn1c(Cl)nc2c1c(=O)n(Cc1cccc(Br)c1)c(=O)n2C	94*	39	0.1	0.6	-8	12
CCOC(=O)CNC(=O)CSc1nnc(-c2ccco2)n1Cc1ccco1	13	6	0.9	0.9	1	19
O=C(C1CCC(CNS(=O)(=O)c2cccc3nsnc23)CC1)N1CC=C(c2ccccc2)CC1 (configuration not stated)	87*	71*	0.1	0.3	5	10
CN(CC(=O)O/N=C(\N)c1ccc([N+](=O)[O-])cc1)S(=O)(=O)c1ccc2ccccc2c1	10	-133	0.9	2.3*	10	29
CCN1C(=O)CSc2ccc(C(=O)NCc3ccc(OC)cc3)cc21	80*	86*	0.2	0.1	-8	-3
O=C(Nc1ccc2nc(SCc3ccc(Cl)cc3)sc2c1)c1ccccc1C(=O)N1CCOCC1	20	-9	0.8	1.1	-5	33*

Screening results as filed in PubChem BioAssay.
